D2 PAM-1: HTS Assay for Positive Allosteric Modulators of the Human D2 Dopamine Receptor: Primary Screen for Potentiators. AID 485347, 2010. HEK293 T-REx D2, calcium flux, EC20 dopamine potentiation. hit rate 0.34% among 340,000. potentiation, % at 10 µM;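 active = potentiation over 3 SD above the plate norm, cut at about 30% in these data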
Target sequence (P14416 whole entry, looked up): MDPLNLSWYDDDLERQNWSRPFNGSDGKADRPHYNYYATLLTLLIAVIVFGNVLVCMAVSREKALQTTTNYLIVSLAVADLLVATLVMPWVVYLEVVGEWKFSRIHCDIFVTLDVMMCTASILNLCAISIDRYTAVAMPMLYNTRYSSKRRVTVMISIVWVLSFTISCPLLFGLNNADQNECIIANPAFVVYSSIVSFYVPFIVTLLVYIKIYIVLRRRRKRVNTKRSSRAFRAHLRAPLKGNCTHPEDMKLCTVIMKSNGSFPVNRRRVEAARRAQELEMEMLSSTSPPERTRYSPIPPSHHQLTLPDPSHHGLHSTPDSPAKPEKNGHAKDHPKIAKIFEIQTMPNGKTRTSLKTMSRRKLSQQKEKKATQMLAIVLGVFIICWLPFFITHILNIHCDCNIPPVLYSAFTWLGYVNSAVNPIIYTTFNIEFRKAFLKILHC
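Cells plated with tetracycline inducer and held overnight at 30 C; calcium dye loaded 30–90 min at room temperature; baseline taken, compound added and read 180 s; EC20 dopamine then added and read 180 s.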
D2 ag-1: Beta-Arrestin HTS for Positive Allosteric Modulators of the Human D2 Dopamine Receptor: Agonists. D(2) dopamine receptor (Homo sapiens), P14416. DiscoveRx PathHunter D2 beta-arrestin, luminescence, 90 min; 100% = 57 uM dopamine signal. activation, % (concentration not given with the values). hit rate 0.084% among 360,000. AID 624465, 2012; in the data active = activation above about 40%; inconclusive = between about 15% and that limit
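DiscoveRx PathHunter D2 beta-arrestin cells (2,100/well) attached overnight, then compound-stimulated 90 min at 37 C in HBSS/10 mM HEPES/0.1% Tween-20 buffer; beta-galactosidase complementation read by luminescence after 1 h at ambient temperature. Dopamine 57 uM final (EC100) as control.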
D2 ag-2: HTS Assay for Allosteric Agonists of the Human D2 Dopamine Receptor: Primary Screen for Agonists; HEK293 T-REx D2 cells, calcium flux agonist mode; activation, % at 2 µM; hit rate 0.53% among 340,000;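 active = activation over 3 SD above normal in the single-dose calcium agonist read, cut at about 30% in these data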
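Calcium-flux readout, 1 cycle/sec over 180 s following compound pin transfer, in inducible HEK293 Trex D2 cells (force-coupled); dopamine controls included. Positive calcium responses during this window marked compounds as potential agonists.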
D2 antag: HTS Assay for Allosteric Antagonists of the Human D2 Dopamine Receptor: Primary Screen for Antagonists; D(2) dopamine receptor (Homo sapiens), P14416; HEK293 TREx D2 cells, calcium flux, dopamine EC80; inhibition, % at 10 µM; hit rate 2% among 340,000; in the data active = inhibition above about 30%; inactive = below that, where a call was filed
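Overnight-induced (tetracycline, 30 C) HEK293 T-REx cells carrying force-coupled D2 receive a no-wash calcium dye, then compound, then EC80 dopamine at 180 s; signals are read kinetically throughout.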
D2 PAM-2: Beta-Arrestin HTS for Positive Allosteric Modulators of the Human D2 Dopamine Receptor: Potentiators; D(2) dopamine receptor (Homo sapiens), P14416; DiscoveRx D2 beta-arrestin cells, luminescence, 90 min; 100% = 57 uM dopamine signal; potentiation, % (no concentration beside the values); hit rate 0.23% among 360,000; in the data active = potentiation above about 50%; inconclusive = mostly about 30% to 49%
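PathHunter D2 cells, attached overnight at 37 deg C, received compound in DMSO plus dopamine at EC20 (50 nM final) for 90 min at 37 deg C. Beta-arrestin recruitment was read as luminescence after 1 h with detection reagent at ambient temperature.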
Of the large screens only hits and unclear results are named; the others gave an inactive call. A selection: hits, their analogues and other compounds. The true share with any hit is near 2.4%.

COc1ccccc1N1CCN(C(=O)CN2C(=O)COc3ccc(S(=O)(=O)N4CCCC4)cc32)CC1	none (no result: D2 ag-1, D2 antag, D2 PAM-2)
Cc1ccc(S(=O)(=O)N(C(=O)c2ccco2)c2cc3sc(=O)oc3c3ccccc23)cc1	D2 ag-1 inconclusive, D2 PAM-2 63
CC(=O)c1ccc(OCC(O)CN(C)CCOc2ccc(Br)cc2)cc1 (stereo not given)	D2 antag 44
COc1ccccc1NC(=O)c1sc(-c2ccc(Cl)cc2)cc1N	none (no result: D2 ag-1, D2 antag, D2 PAM-2)
COc1ccc(CCNc2nc3cc(OC)c(OC)cc3c3nc(-c4cccnc4)nn23)cc1OC	none (no result: D2 ag-1, D2 antag, D2 PAM-2)
COc1ccc(N2CCN(S(=O)(=O)c3ccc(OC)c(C(=O)N4CCCC4)c3)CC2)cc1	D2 antag 48
COc1ccc(CNC(=O)c2cc(-c3ccco3)on2)cc1	none
O=[N+]([O-])c1ccc(-n2nnnc2-c2ccccc2)c([N+](=O)[O-])c1	D2 ag-1 inconclusive, D2 PAM-2 86
Cc1cc2oc(C(=O)Nc3ccc(S(=O)(=O)N(C)c4ccccc4)cc3)cc(=O)c2cc1C	none (no result: D2 ag-1, D2 antag, D2 PAM-2)
CCCCC(CC)CNC(=O)CN(C)S(=O)(=O)c1ccc2c(c1)c(=O)n(C)c(=O)n2C (stereo not given)	none (no result: D2 PAM-1, D2 ag-1, D2 antag, D2 PAM-2)
COc1ccc(OCC(=O)N/N=C(/C)Cc2ccccc2)cc1	D2 antag 32
COC(=O)c1cc2sccc2n1Cc1ccc(F)cc1Cl	none (no result: D2 ag-1, D2 antag, D2 PAM-2)
O=C(CS(=O)(=O)c1cccc2nsnc12)NCc1ccccc1	none (no result: D2 ag-1, D2 antag, D2 PAM-2)
COc1ccc(-c2nc(NC(=O)c3[nH]c(C)c(C(C)=O)c3C)sc2C)cc1	D2 PAM-1 31
O=C(O)c1nn(CCOc2ccc(Br)cc2)c(=O)c2ccccc12	none
CC(C)Oc1ccccc1-c1nc(SCC(=O)c2ccc(F)cc2)n[nH]1	none (no result: D2 ag-1, D2 antag, D2 PAM-2)
CC1CCN(C(=S)NC(=O)c2ccco2)CC1	none
C=CCOc1ccccc1CNCCCN1CCOCC1	D2 PAM-1 37
Cc1cccc(C)c1OCC(O)Cn1c2ccccc2c2ccccc21 (stereo not given)	none
CN(C)/C=C/C(=O)c1ccc2noc(-c3cccc(F)c3)c2c1	D2 ag-1 46.2
CSc1ccc(CCNC(=O)c2csc3c2CCCCC3)cc1	none (no result: D2 ag-1, D2 antag, D2 PAM-2)
Cc1c(Cl)cccc1NS(=O)(=O)c1ccccc1	none (no result: D2 PAM-1, D2 ag-2, D2 antag)
CCNc1nc(N)c(C(=C(C#N)C#N)c2ccccc2)s1	D2 antag 45.3
CC(C)(C)c1ccc(OC(=O)N2CCOCC2)cc1	D2 antag 31.9
O=C(CCc1ccc(O)c(O)c1)N/N=C/c1ccc2c(c1)OCO2	D2 ag-1 inconclusive, D2 antag 42
CCC(Sc1nncn2c1cc1oc(C)cc12)C(=O)Nc1ccc(F)cc1 (stereo not given)	none (no result: D2 ag-1, D2 antag, D2 PAM-2)
COc1ccccc1NC(=O)Cn1c(=O)n(CC2CCC(C(=O)NCCc3ccccc3)CC2)c(=O)c2ccccc21 (stereo not given)	none (no result: D2 ag-1, D2 antag, D2 PAM-2)
COc1ccc(C=NNc2nc3ccccc3s2)cc1	none (no result: D2 PAM-1, D2 ag-2, D2 antag)
COc1ccc(-c2cc3nc(C)cc(N4CC(C)CC(C)C4)n3n2)cc1 (stereo not given)	D2 PAM-1 40
N#Cc1cnc(SCC(=O)Nc2ccccc2C(F)(F)F)nc1N	D2 antag 32
Cc1ccc(C)c(NC(=O)COC(=O)CC2CC3CCC2C3)c1 (stereo not given)	none (no result: D2 PAM-1, D2 ag-2, D2 antag)
O=C(Nc1cccc(Cl)c1Cl)c1cc(S(=O)(=O)N2CCC3(CC2)OCCO3)ccc1F	none (no result: D2 ag-1, D2 antag, D2 PAM-2)
CCN1CCN(CCCN(Cc2ccco2)C(=S)Nc2ccc(C)c(Cl)c2)CC1	none
CCC1(c2ccc(Cl)cc2)NC(=O)N(Cc2ccc(C(=O)OC)cc2)C1=O (stereo not given)	D2 PAM-1 35
Cc1cccc(CCNC(=O)C2CCN(S(=O)(=O)c3c(C)nn(C)c3C)CC2)c1	D2 antag 32
COc1cccc(-n2c(=O)c3sccc3n(CC(=O)NC3CCCCC3)c2=O)c1	D2 antag 30
Cc1ccc(C(=O)Nc2ccc(Br)cc2)cc1S(=O)(=O)NCc1ccccc1	none (no result: D2 ag-1, D2 antag, D2 PAM-2)
Cc1cccc(Cc2c(C)nc3c(-c4ccccc4)c(C)[nH]n3c2=O)c1	none (no result: D2 PAM-1, D2 ag-1, D2 antag, D2 PAM-2)
CC1(C)CC(=O)c2sc(NS(=O)(=O)c3ccc([N+](=O)[O-])cc3)nc2C1	D2 PAM-2 54
C=CCc1cccc(C=Nc2cc(Br)ccc2O)c1O	D2 ag-1 inconclusive, D2 PAM-2 72
CCC(=O)N1CCc2cc(S(=O)(=O)CCC(=O)NCc3ccc(C)cc3)ccc21	none
CCC1CCCCN1CCCNC(=O)c1cc2c(=O)oc3ccc(C)cc3c2s1 (stereo not given)	D2 antag 36
CN(C)CCN(C(=O)c1ccc(S(=O)(=O)N2CCc3ccccc32)cc1)c1nc2ccc(F)cc2s1	D2 antag 68.8
CSc1ccc(OC2CCCCC2NS(=O)(=O)c2ccccc2)cc1 (stereo not given)	none
CCc1ccc(S(=O)(=O)c2nnn(-c3ccc(F)cc3)c2N)cc1	none (no result: D2 ag-1, D2 antag, D2 PAM-2)
CCCS(=O)(=O)N1CCC(C(=O)NCCN2CCC(Cc3ccccc3)CC2)CC1	D2 ag-2 38.0, D2 antag 33.9
Oc1ccc(/C=N/Nc2ccc(Cl)nn2)c(O)c1O	D2 ag-1 50
Cn1cc(CNCCCn2ncc3ccccc32)c(-c2ccccc2F)n1	D2 antag 37.2
C/C(=N/NC(=O)c1ccncc1)c1c[nH]c2ccccc12	D2 antag 47.9
CC(=O)N1CCCc2cc(S(=O)(=O)N(C)CC(=O)Nc3ccc(C(C)C)cc3)ccc21	none (no result: D2 ag-1, D2 antag, D2 PAM-2)
CCOC(=O)C(Cc1cc(C(C)=O)ccc1OC(C)C)C(=O)OCC	D2 antag 54
CCCCNC1=CC(=O)C(=O)c2ccccc21	D2 ag-1 51.5
COc1ccccc1-n1c(SCC(=O)Nc2nnc(C)s2)nc2c(c1=O)SCC2	D2 PAM-1 31
COc1ccccc1OC(=O)C1CC(=O)N(c2ccc(Cl)cc2)C1 (stereo not given)	D2 PAM-1 34
CC(=O)c1ccc2noc(-c3ccc(F)cc3)c2c1	D2 antag 34.4, D2 PAM-2 59.2
O=C(Cn1c(=O)oc2ccccc21)NCc1ccccc1Cl	none (no result: D2 ag-1, D2 antag, D2 PAM-2)
CCCCCCC(O)(c1ccc(OC)cc1)C(CN1CCOCC1)c1ccccc1 (stereo not given)	D2 antag 31
Cc1ccccc1CN(C)CC(=O)Nc1ccccc1Oc1ccccc1	D2 antag 42.8
Cc1ccc(NC(=O)N2CCc3c([nH]c4ccccc34)C2c2ccccc2F)c(Cl)c1 (stereo not given)	none (no result: D2 ag-1, D2 antag, D2 PAM-2)
COc1cc(C#N)ccc1OCC(=O)N1CCc2ccccc2C1	D2 PAM-1 38
CCOC(=O)c1sc(NC(NC(=O)c2ccco2)(C(=O)OC)C(F)(F)F)nc1C (stereo not given)	D2 antag 33.8

Source: PubChem
